Bioassay records deposited in PubChem BioAssay by several laboratories.
sPLA2-III inh – human group III sPLA2 inhibitors, primary screen, biochemical, QFRET, BODIPY PC-A2 liposome substrate. QFRET BODIPY PC-A2 liposome hydrolysis, fluorescence. inhibition, % at 12.2 µM. hit rate 0.56% among 370,000. AID 743126, 2013;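 active = inhibition above mean plus 3 SD of compounds lying within the high and low control bounds, cut at about 19% in these data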
Target sequence (Q9NZ20 whole entry, looked up): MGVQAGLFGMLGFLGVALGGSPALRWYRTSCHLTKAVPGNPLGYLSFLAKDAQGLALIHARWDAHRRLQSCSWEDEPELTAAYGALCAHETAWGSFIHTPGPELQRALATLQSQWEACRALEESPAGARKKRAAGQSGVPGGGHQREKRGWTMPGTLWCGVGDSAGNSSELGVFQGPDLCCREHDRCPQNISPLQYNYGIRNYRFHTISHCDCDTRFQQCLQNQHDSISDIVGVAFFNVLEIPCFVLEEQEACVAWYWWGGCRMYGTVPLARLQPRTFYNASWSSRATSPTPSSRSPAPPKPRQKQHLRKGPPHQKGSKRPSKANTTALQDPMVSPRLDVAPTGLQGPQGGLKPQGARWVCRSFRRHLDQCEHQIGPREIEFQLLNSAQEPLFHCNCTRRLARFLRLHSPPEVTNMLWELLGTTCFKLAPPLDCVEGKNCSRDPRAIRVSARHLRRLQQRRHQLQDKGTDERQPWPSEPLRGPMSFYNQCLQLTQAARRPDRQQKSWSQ
SKN-1 block – suppressors of acrylamide-induced Pgst-4::GFP reporter in worms, primary screen, SKN-1 inhibitor project, whole organism, uHTS, GFP/RFP fluorescence ratio, strain VP596 | C. elegans VP596 Pgst-4::GFP/RFP ratio, 24 h | inhibition, % at 21.8 µM | hit rate 0.49% among 360,000 | AID 624304, 2012;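 active = interference check ratio from 0.5 to 1.5 plus GFP to RFP signal ratio inhibition reaching or exceeding a fixed threshold, cut at about 30% in these data, passing the limit was not always enough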
Mot1-301 SUMO – yeast Mot1-301 growth rescue at high temperature, primary screen, SUMOylation pathway inhibitor project, S. cerevisiae, ATP luminescence, 38.5C; growth rescue, % at 18.8 µM; AID 2716, 2010; hit rate 1% among 320,000; S. cerevisiae Mot1-301 growth rescue; percent above DMSO median, 100 means doubled;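 active = every valid replicate shows activation above 250% relative to neutral control wells; inactive = the rest, any valid replicate at or below 250%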
Efflux pump inh – inhibitors of Candida efflux pumps in yeast, primary screen, S. cerevisiae, Nile Red, multiplex. S. cerevisiae Candida pump triplex. hit rate 0.44% among 330,000. inhibition, % at 10 µM;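 active = plate passing quality check with inhibition over a set limit, or well fluorescence over plate mean plus 4 SD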;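 note: Nile Red retained in pooled yeast measured as flow cytometry median fluorescence; higher means more Nile Red kept so more efflux inhibition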
hGIII sPLA2 conf – human group III sPLA2 inhibitors, confirmation, biochemical, QFRET, triplicate. shares compounds with sPLA2-III inh. recombinant hGIII-sPLA2, BODIPY PC-A2 QFRET fluorescence. inhibition, % at 12.2 µM. hit rate 34% among 2,000. AID 743280, 2014;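 active = mean inhibition across triplicates above the hit cutoff set in the earlier primary screen, cut at about 19% in these data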
BODIPY interf – 535nm fluorescence optical interference, confirmation, artefact control for HGIII-sPLA2 inhibitor project, biochemical, QFRET | shares compounds with sPLA2-III inh | BODIPY FL product fluorescence interference | inhibition, % at 12.2 µM | hit rate 8.5% among 2,000 | AID 743282, 2014;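 active = average inhibition above the solvent-only control mean plus 3 SD, cut at about 6% in these data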
535nm interf DR – 535nm fluorescence optical interference, dose response, artefact control for HGIII-sPLA2 inhibitor project, biochemical, QFRET | BODIPY FL product fluorescence interference, cell-free | AID 743455, 2014 | shares compounds with sPLA2-III inh | 240 tested, under 10 active | IC50, µM;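 active = IC50 at or below 10 µM; inactive = IC50 above 10 µM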
Each line names hits and unclear results; the compound was inactive in the other large screens (follow-up assays come after a bar, where shown). An excerpt weighted towards active compounds, which were near 2.2% of everything screened.

S=C(Nc1ccccc1)N1CCCN1c1ccccc1	sPLA2-III inh 20.3 | hGIII sPLA2 conf inactive | BODIPY interf inactive
S=c1[nH]nc(-c2ccco2)n1/N=C/c1cccs1	sPLA2-III inh 20 | hGIII sPLA2 conf 23 | BODIPY interf inactive
COc1ccc([C@H]2[C@H](C(=O)C(C)(C)C)N3N=Cc4ccccc4C3[C@]23N=C(c2ccccc2)OC3=O)cc1OC (some centres not stated)	none (no result: sPLA2-III inh)
COc1cccc2cc(C(=O)NCc3ccco3)c(=O)oc12	none
COc1ccc(NC(=S)NCCN2CCOCC2)cc1	none
CC(=O)c1ccc(N2CCN(C(=O)c3ccccc3SCC(=O)NCc3ccco3)CC2)c(F)c1	none (no result: Mot1-301 SUMO, Efflux pump inh)
Cc1[nH]c2ccc(C(=O)NCCCN(C)C3CCCCC3)cc2c1C	none
CCc1ccc(CC2(O)CC(C)N(C)CC2C)cc1 (configuration not stated)	none
ClC(Cl)(Cl)C1=NCc2nnn(Cc3ccccc3)c2N1	none (no result: Mot1-301 SUMO, Efflux pump inh)
C=CCOC(=O)C1=C(C)NC(=S)NC1/C=C/c1ccccc1 (configuration not stated)	none
CCCCC(=O)N1CCN(c2nc3ccc(F)cc3s2)CC1	none
Cc1scc(C(=O)NNC(=S)NC(C)c2ccccc2)c1C (configuration not stated)	sPLA2-III inh 30 | hGIII sPLA2 conf inactive | BODIPY interf inactive
COC(=O)[C@H]1C[C@H]2[C@@H]3CC[C@H]4C[C@@H](OC)CC[C@]4(C)[C@H]3CC[C@]2(C)[C@@]2(CCCO2)O1	none (no result: Mot1-301 SUMO)
CCOc1ccccc1/C=N/n1c(COc2ccccc2)n[nH]c1=S	sPLA2-III inh 23 | hGIII sPLA2 conf 19 | BODIPY interf 6.9
Cc1ccc(-c2nnc(Nc3ccc(CC(N)=O)cc3)c3ccccc23)cc1	sPLA2-III inh 21 | hGIII sPLA2 conf inactive | BODIPY interf inactive
CC(=NNC(=S)Nc1cccc(Cl)c1)c1ccccn1	sPLA2-III inh 20, SKN-1 block 39 (no result: Mot1-301 SUMO, Efflux pump inh) | hGIII sPLA2 conf 38 | BODIPY interf inactive
Cn1cc([C@]2(O)C(=O)Nc3ccc(F)cc32)c2ccccc21	none (no result: Mot1-301 SUMO, Efflux pump inh)
CCCOc1ccc(Br)cc1CSC(=N)N	sPLA2-III inh 35 | hGIII sPLA2 conf inactive | BODIPY interf inactive
CCCCn1c(N)c(N(CCC(C)C)C(=O)CSc2nc3ccccc3n2C)c(=O)[nH]c1=O	none (no result: Mot1-301 SUMO, Efflux pump inh)
CCc1nccn1CCC(=O)N1CCCC(N2CCN(c3cccc(Cl)c3)CC2)C1 (configuration not stated)	none
Cc1ccc2nc(-c3ccc(CN4CCC(c5nc6ccccc6[nH]5)CC4)cc3)c(-c3ccccc3)nc2c1	none (no result: SKN-1 block, Mot1-301 SUMO, Efflux pump inh)
COc1ccc(C(C)(C)C)cc1NC(=S)NCCN1CCOCC1	sPLA2-III inh 20 | hGIII sPLA2 conf inactive | BODIPY interf inactive
C=CCNC(=O)/C(=C/c1cn(-c2ccccc2)nc1-c1cccc([N+](=O)[O-])c1)NC(=O)c1ccccc1	sPLA2-III inh 20.5 | hGIII sPLA2 conf inactive | BODIPY interf inactive
N#Cc1c(C(F)(F)F)cc(-c2ccco2)nc1SCc1ccncc1	none
O=[N+]([O-])c1cc([N+](=O)[O-])c2c(=Nc3ccccc3)n(-c3ccccc3)n(O)c2c1	sPLA2-III inh 34.6 | hGIII sPLA2 conf 56.2 | BODIPY interf 18.6
C/C(=N\NC(=S)NCc1ccccc1)c1ccc2ccccc2c1	sPLA2-III inh 19.3 | hGIII sPLA2 conf inactive | BODIPY interf inactive
CCC(C)NC(=O)CCSc1ccc(C)cc1 (configuration not stated)	sPLA2-III inh 19 | hGIII sPLA2 conf inactive | BODIPY interf inactive
CSC1=NCCCN1C(=O)c1c(-c2ccccc2Cl)noc1C	sPLA2-III inh 22 | hGIII sPLA2 conf inactive | BODIPY interf inactive
O=C(Cn1nnc(-c2ccncc2)n1)Nc1ccc(F)cc1F	none (no result: SKN-1 block, Mot1-301 SUMO, Efflux pump inh)
CCCN(CCC)C(=O)C1CCN(c2ccc(S(=O)(=O)N3CCOCC3)cc2[N+](=O)[O-])CC1	none
CC1CCCC(C)N1NC(=S)Nc1ccc(OC(F)F)cc1 (configuration not stated)	sPLA2-III inh 19 | hGIII sPLA2 conf 20 | BODIPY interf inactive
CCc1ccc2cccc3c2c1N=CN3C	sPLA2-III inh 22 | hGIII sPLA2 conf 22 | BODIPY interf inactive
NC(=O)C1(Nc2ccc(-c3ccc(Cl)cc3)cc2)CCCC1	sPLA2-III inh 22 (no result: Mot1-301 SUMO, Efflux pump inh) | hGIII sPLA2 conf inactive | BODIPY interf inactive
CCCCCCCCn1cc(C(C)=O)c(=O)[nH]c1=O	none
CCCCN1CNC(=S)N(Cc2ccccc2)C1	sPLA2-III inh 28 | hGIII sPLA2 conf inactive | BODIPY interf inactive
Cc1ccc(N2CCN(/N=C/c3cccnc3)CC2)cc1	none
Cc1nc(-c2ccccc2)sc1C1(C)CC(c2c(Cl)cccc2Cl)=NO1 (configuration not stated)	none
Cc1occc1C(=O)N/N=C/c1c(O)ccc2ccccc12	sPLA2-III inh 22.7 | hGIII sPLA2 conf inactive | BODIPY interf inactive
O=C(OCn1nnc2ccccc2c1=O)c1cc(-c2ccccc2)nc2ccccc12	sPLA2-III inh 23.4 | hGIII sPLA2 conf inactive | BODIPY interf inactive
CC(=O)Nc1ccc(NC(=O)COC(=O)c2ccccn2)cc1	none
Cc1[nH]nc2c1C(c1ccc(F)cc1)N(c1ccccc1)C2=O (configuration not stated)	none (no result: SKN-1 block, Mot1-301 SUMO, Efflux pump inh)
O=c1oc2ccccc2cc1-c1csc(NN=C2CCCC2)n1	sPLA2-III inh 20 | hGIII sPLA2 conf inactive | BODIPY interf inactive
NC(=S)N/N=C/c1c(O)c(Br)cc2oc3c(c12)CCCC3	sPLA2-III inh 33 | hGIII sPLA2 conf 31 | BODIPY interf 6.2
COC(=O)CCC(=O)c1ccc(OC)c(Cl)c1	none (no result: sPLA2-III inh, SKN-1 block)
CC(C)CN(C(=O)C1CCC1)c1c(N)n(Cc2ccccc2)c(=O)[nH]c1=O	sPLA2-III inh 20.0 | hGIII sPLA2 conf inactive | BODIPY interf inactive
Cc1noc(C)c1C(=O)N1CCC1(C)C(=O)NS(=O)(=O)c1cccc(Cl)c1 (configuration not stated)	none (no result: Mot1-301 SUMO, Efflux pump inh)
Cc1ccccc1C(=O)NNC(=S)NC(=O)c1cccs1	sPLA2-III inh 33.8 | hGIII sPLA2 conf 38.9 | BODIPY interf inactive | 535nm interf DR inactive
CC(=O)c1cc(CN2C(=O)CCC2=O)cs1	sPLA2-III inh 20.3 | hGIII sPLA2 conf inactive | BODIPY interf inactive
O=C1C(=Cc2cccc(Cl)c2)CCc2ccccc21	sPLA2-III inh 20.8 (no result: Mot1-301 SUMO, Efflux pump inh) | hGIII sPLA2 conf inactive | BODIPY interf inactive
